From PubChem BioAssay
Calls of active or inactive are those of the source.

Key:
[1] = anti-His antibody binders, primary screen, artefact control for SMM control protein annotation, biochemical, small-molecule microarray, 635 nm fluorescence (AID 1128); settings: anti-His Alexa647 antibody binding, higher = more signal;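 note: score merges feature fluorescence with signal-to-noise for each printed compound spot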
[2] = test system: Human papillomavirus type 1a E7 protein (residues 1-88); assay: HPV1a E7 small-molecule binders, primary screen, biochemical, small-molecule microarray, residues 1-88, 635 nm (AID 1129); settings: small-molecule microarray binding, fluorescence 635 nm; higher = more signal
[3] = biological target: Focal adhesion kinase 1 (Homo sapiens) (UniProt Q05397); assay: small-molecule microarray binders of FAK, primary screen, biochemical, 635/667 nm fluorescence, BSA, DTT (AID 1130); settings: PTK2 binding, 635 nm fluorescence, higher = more signal;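 note: composite of spot emission at 667 nm and signal to noise over triplicate slides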
[4] = test system: Fibrinogen (Alexa647-labelled); assay: fibrinogen binders on compound microarrays, profiling panel, artefact control for SMM control-protein annotation, biochemical, small-molecule microarray, 635/667 nm fluorescence (AID 1131); settings: fibrinogen-A647 binding fluorescence, higher = more signal;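 note: z-score merges 667 nm fluorescence with per-spot signal-to-noise over triplicate slides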
[5] = biological target: Follistatin (Homo sapiens) (UniProt P19883); assay: follistatin binders on small-molecule microarrays, primary screen, biochemical, small-molecule microarray, 635/667 nm fluorescence (AID 1132); settings: FST binding, 635 nm fluorescence, higher = more signal
[6] = biological target: Fibroblast growth factor 2 (Homo sapiens) (UniProt P09038); assay: FGF2 binders on small-molecule microarrays, primary screen, biochemical, small-molecule microarray, 635/667 nm fluorescence (AID 1133); settings: small-molecule microarray binding, FGF2, fluorescence 635/667; higher = more signal
[7] = mitochondrial membrane potential change in A549 cells, profiling panel, cell-based, JC-1 fluorescence, basal, 24 h, 100 nL (AID 1138); settings: higher = more signal;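 note: A549 lung adenocarcinoma cells under basal conditions with no added stimulus; test concentration not given here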
Lefty1 = Lefty1 binders on small-molecule microarrays, primary screen, biochemical, small-molecule microarray, 635/667 nm fluorescence (AID 1139); settings: small-molecule microarray binding, fluorescence 635/667; higher = more signal
[8] = test system: wheat germ agglutinin (Triticum aestivum), Alexa647-labelled; assay: wheat germ agglutinin binders on compound microarrays, profiling panel, artefact control for SMM control-protein annotation, biochemical, small-molecule microarray, 635/667 nm fluorescence (AID 1140); settings: WGA-A647 binding, 635 nm fluorescence, higher = more signal;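 note: score merges 667 nm feature emission with signal to noise over triplicate slides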
[9] = biological target: Luciferin 4-monooxygenase (Photinus pyralis) (UniProt P08659); assay: firefly luciferase enzyme inhibitors, primary screen, biochemical, luminescence, purified enzyme, 2006 set (AID 1141); settings: SteadyGlo luminescence, 30 min, higher = more signal, called active from +8 up or from −8 down;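 note: cell-free assay with purified firefly luciferase at 100 ng per well in PBS; test concentration not given here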
Chain of Luciferin 4-monooxygenase (Photinus pyralis) (P08659 whole entry, looked up): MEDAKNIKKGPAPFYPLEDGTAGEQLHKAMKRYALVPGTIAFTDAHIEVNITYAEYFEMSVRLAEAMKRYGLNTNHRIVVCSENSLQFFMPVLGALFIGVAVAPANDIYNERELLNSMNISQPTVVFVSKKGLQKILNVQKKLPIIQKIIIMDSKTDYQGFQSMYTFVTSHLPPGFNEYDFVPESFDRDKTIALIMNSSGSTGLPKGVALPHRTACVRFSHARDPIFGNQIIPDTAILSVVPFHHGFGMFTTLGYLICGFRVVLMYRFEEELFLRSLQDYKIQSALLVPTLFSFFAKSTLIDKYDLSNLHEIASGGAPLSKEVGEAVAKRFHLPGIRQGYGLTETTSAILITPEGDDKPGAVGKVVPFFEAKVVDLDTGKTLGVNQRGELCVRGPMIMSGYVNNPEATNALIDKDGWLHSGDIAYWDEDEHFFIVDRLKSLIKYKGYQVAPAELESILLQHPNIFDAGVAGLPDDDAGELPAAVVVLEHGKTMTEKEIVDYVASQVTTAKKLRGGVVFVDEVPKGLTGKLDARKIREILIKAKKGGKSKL

Chain of Focal adhesion kinase 1 (Homo sapiens) (Q05397 whole entry, looked up): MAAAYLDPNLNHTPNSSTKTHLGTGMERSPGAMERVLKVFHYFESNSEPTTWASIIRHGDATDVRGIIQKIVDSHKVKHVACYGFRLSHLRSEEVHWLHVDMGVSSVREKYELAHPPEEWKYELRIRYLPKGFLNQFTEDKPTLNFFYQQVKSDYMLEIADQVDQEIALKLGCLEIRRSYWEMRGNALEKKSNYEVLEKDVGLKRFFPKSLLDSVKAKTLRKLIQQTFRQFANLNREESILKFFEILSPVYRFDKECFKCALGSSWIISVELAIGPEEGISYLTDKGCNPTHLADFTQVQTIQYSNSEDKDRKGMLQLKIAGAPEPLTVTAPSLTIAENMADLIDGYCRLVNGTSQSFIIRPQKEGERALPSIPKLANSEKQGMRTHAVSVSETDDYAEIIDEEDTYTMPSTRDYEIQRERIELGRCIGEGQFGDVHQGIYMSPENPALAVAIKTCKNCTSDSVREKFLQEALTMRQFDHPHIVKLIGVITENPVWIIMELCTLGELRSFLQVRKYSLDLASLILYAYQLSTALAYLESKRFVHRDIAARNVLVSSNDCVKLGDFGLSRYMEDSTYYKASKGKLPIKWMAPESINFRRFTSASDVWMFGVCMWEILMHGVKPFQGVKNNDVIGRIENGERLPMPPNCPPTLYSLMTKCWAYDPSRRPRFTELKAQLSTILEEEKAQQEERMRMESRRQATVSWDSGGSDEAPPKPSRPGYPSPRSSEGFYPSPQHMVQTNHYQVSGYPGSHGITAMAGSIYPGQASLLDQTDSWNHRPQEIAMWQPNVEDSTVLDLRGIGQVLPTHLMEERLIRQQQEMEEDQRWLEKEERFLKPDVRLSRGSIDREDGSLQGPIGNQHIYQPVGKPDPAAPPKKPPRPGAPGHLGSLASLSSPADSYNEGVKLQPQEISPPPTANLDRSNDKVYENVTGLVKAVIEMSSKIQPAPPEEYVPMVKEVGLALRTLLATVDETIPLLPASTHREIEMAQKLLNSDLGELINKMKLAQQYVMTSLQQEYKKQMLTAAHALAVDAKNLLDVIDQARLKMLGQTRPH
Chain of Fibroblast growth factor 2 (Homo sapiens) (P09038 whole entry, looked up): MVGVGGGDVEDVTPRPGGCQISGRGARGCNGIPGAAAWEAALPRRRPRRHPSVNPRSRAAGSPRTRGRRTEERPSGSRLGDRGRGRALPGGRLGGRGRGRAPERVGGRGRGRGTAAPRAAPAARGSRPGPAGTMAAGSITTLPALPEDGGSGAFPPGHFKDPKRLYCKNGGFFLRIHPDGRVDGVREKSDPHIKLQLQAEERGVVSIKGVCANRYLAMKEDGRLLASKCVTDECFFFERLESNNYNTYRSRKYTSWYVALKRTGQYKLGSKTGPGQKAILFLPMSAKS
Chain of Follistatin (Homo sapiens) (P19883 whole entry, looked up): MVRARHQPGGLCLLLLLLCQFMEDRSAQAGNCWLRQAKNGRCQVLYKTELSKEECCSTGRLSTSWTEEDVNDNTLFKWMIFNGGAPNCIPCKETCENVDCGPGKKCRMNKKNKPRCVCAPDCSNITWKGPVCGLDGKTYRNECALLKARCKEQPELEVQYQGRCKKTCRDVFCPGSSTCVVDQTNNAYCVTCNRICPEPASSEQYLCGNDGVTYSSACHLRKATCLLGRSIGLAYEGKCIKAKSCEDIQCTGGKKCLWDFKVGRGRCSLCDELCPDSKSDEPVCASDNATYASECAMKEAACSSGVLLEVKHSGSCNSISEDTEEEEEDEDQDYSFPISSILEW

## COCC1C2CC[C@H]3C(OCc4ccc(OC)cc4)OC[C@]4(C)[C@H]3C2=C(CN4C(=O)OC(C)(C)C)[C@H](C)C1COC (stereo not given in full)
[1]
  composite z-score: 0.565
[2]
  composite z-score: 1.2
[3]
  composite z-score: 2.09
[4]
  composite z-score: 1.02
[5]
  composite z-score: 0.916
[6]
  composite z-score: 0.0753
[7]
  z-score: 2.48
Lefty1
  composite z-score: 0.757
[8]
  composite z-score: 0.819
[9]
  z-score: -0.503 (inactive)

## CC(=O)n1cc(C(O)C2C=CC3C(=O)N(c4ccccc4)C(=O)C3N2Nc2ccc(C(C)C)cc2)c2ccccc21 (stereo not given)
[1]
  composite z-score: 0.701
[2]
  composite z-score: 1.2
[3]
  composite z-score: 1.03
[4]
  composite z-score: 1.02
[5]
  composite z-score: 1
[6]
  composite z-score: 0.672
[7]
  z-score: 0.662
Lefty1
  composite z-score: 0.304
[8]
  composite z-score: 0.743
[9]
  z-score: 0.22 (inactive)

## CN(C)C(=O)[C@]1(CCS(=O)(=O)c2ccccc2)N=C(c2ccc(OCCCO)cc2)O[C@@H]1c1ccccc1
[1]
  composite z-score: 1.57
[2]
  composite z-score: 1.26
[3]
  composite z-score: 1.23
[4]
  composite z-score: 1
[5]
  composite z-score: 1.29
[6]
  composite z-score: 0.345
[7]
  z-score: 0.17
Lefty1
  composite z-score: 0.476
[8]
  composite z-score: -0.0414
[9]
  z-score: 0.396 (inactive)

## Cc1ccc(S[C@]2(C(=O)NCc3ccccc3)CC(=O)N(Cc3cc(C(F)(F)F)cc(C(F)(F)F)c3)[C@@H]2c2ccc(CO)cc2I)cc1
[1]
  composite z-score: -1.1
[2]
  composite z-score: -0.774
[3]
  composite z-score: 0.438
[4]
  composite z-score: -0.885
[5]
  composite z-score: -1.18
[6]
  composite z-score: -1.45
[7]
  z-score: 1.61
Lefty1
  composite z-score: -1.25
[8]
  composite z-score: -0.799
[9]
  z-score: -0.461 (inactive)

## Cc1ccc(N2C(=O)c3ccccc3[C@](C)(C(=O)NCc3ccccc3)[C@@H]2c2ccc(CO)cc2)nc1
[1]
  composite z-score: 2.31
[2]
  composite z-score: -0.27
[3]
  composite z-score: 0.771
[4]
  composite z-score: -0.887
[5]
  composite z-score: 1.31
[6]
  composite z-score: 0.464
[7]
  z-score: -0.425
Lefty1
  composite z-score: -0.0828
[8]
  composite z-score: 0.0023
[9]
  z-score: -1.1 (inactive)

## C=C(COC)C(=O)CC[C@H](OC(=O)c1cccnc1)c1ccc(CO)o1
[1]
  composite z-score: 0.784
[2]
  composite z-score: 0.113
[3]
  composite z-score: -0.163
[4]
  composite z-score: 0.978
[5]
  composite z-score: 1.34
[6]
  composite z-score: 1.26
[7]
  z-score: -0.595
Lefty1
  composite z-score: 1.15
[8]
  composite z-score: 0.264
[9]
  z-score: -0.721 (inactive)

## C[C@@H]1ON(c2ccc(I)cc2)[C@H](c2ccc(OC(=O)OC(C)(C)C)cc2)[C@H]1C(=O)N1C(=O)OC[C@H]1Cc1ccccc1
[1]
  composite z-score: 0.955
[2]
  composite z-score: 1.13
[3]
  composite z-score: -0.0457
[4]
  composite z-score: 0.966
[5]
  composite z-score: 0.61
[6]
  composite z-score: 0.255
[7]
  z-score: 0.386
Lefty1
  composite z-score: 0.445
[8]
  composite z-score: 0.348
[9]
  z-score: -0.695 (inactive)

## COc1ccc([Si](C)(C)[C@H]2[C@H](CCO)O[C@@]3(C(=O)N(Cc4ccccc4)c4ccc(N5C(=O)c6ccccc6Oc6ccccc65)cc43)[C@@H]2C)cc1
[1]
  composite z-score: 0.814
[2]
  composite z-score: 0.885
[3]
  composite z-score: -0.21
[4]
  composite z-score: -0.0167
[5]
  composite z-score: -0.4
[6]
  composite z-score: 1.02
[7]
  z-score: 0.616
Lefty1
  composite z-score: -0.204
[8]
  composite z-score: 1.23
[9]
  z-score: 0.666 (inactive)

## CN(C)C(=O)[C@@]1(Cc2ccccc2N=[N+]=[N-])N=C(c2ccc(OCCCO)cc2)O[C@H]1c1ccccc1
[1]
  composite z-score: 1.78
[2]
  composite z-score: 1.25
[3]
  composite z-score: 0.235
[4]
  composite z-score: 0.992
[5]
  composite z-score: 1.15
[6]
  composite z-score: 1.37
[7]
  z-score: -0.238
Lefty1
  composite z-score: -0.442
[8]
  composite z-score: 1.22
[9]
  z-score: -2.17 (inactive)

## C=C(COC)C(=O)CC[C@H](OC(C)=O)c1ccc(OCCO)cc1
[1]
  composite z-score: 0.943
[2]
  composite z-score: 0.0389
[3]
  composite z-score: -0.267
[4]
  composite z-score: -0.0148
[5]
  composite z-score: 1.51
[6]
  composite z-score: 1.43
[7]
  z-score: -0.686
Lefty1
  composite z-score: 1.46
[8]
  composite z-score: 0.777
[9]
  z-score: -0.574 (inactive)

## COCCOC(=O)N1C(=O)[C@@]2(c3cc(C#CCCO)ccc31)[C@H](C(N)=O)[C@H]1C(=O)O[C@H](c3ccccc3)[C@H](c3ccccc3)N1[C@@H]2c1ccc(OCCO)cc1
[1]
  composite z-score: 0.911
[2]
  composite z-score: 1.19
[3]
  composite z-score: 0.663
[4]
  composite z-score: 0.877
[5]
  composite z-score: 1.09
[6]
  composite z-score: 0.805
[7]
  z-score: -1.03
Lefty1
  composite z-score: 0.794
[8]
  composite z-score: 0.583
[9]
  z-score: -1.17 (inactive)

## Cc1ccc(C(C)CC(O)C2C=CC3C(=O)N(c4ccccc4)C(=O)C3N2Nc2ccc(C#N)cc2)o1 (stereo not given)
[1]
  composite z-score: 1.21
[2]
  composite z-score: 1.24
[3]
  composite z-score: 0.175
[4]
  composite z-score: 1.03
[5]
  composite z-score: 1.24
[6]
  composite z-score: 0.37
[7]
  z-score: 0.289
Lefty1
  composite z-score: 0.0143
[8]
  composite z-score: 0.586
[9]
  z-score: -0.993 (inactive)

## COC(=O)[C@@]1(Cc2ccccc2CN=[N+]=[N-])N=C(c2ccc(OCCCO)cc2)O[C@H]1c1ccccc1CN=[N+]=[N-]
[1]
  composite z-score: -0.242
[2]
  composite z-score: 0.113
[3]
  composite z-score: -0.198
[4]
  composite z-score: -0.819
[5]
  composite z-score: -0.261
[6]
  composite z-score: -0.167
[7]
  z-score: -0.546
Lefty1
  composite z-score: -1.09
[8]
  composite z-score: 0.495
[9]
  z-score: -2.23 (inactive)

## COc1cc(NN2C(C(O)C3CCCCC3)C=CC3C(=O)N(c4ccccc4)C(=O)C32)cc(OC)c1OC (stereo not given)
[1]
  composite z-score: 1.96
[2]
  composite z-score: 1.26
[3]
  composite z-score: 0.724
[4]
  composite z-score: 0.964
[5]
  composite z-score: 0.459
[6]
  composite z-score: -0.776
[7]
  z-score: -0.0727
Lefty1
  composite z-score: -0.175
[8]
  composite z-score: 1.23
[9]
  z-score: -0.45 (inactive)

## Cc1c(NC(=O)/C(C#N)=C/c2ccccc2Cl)c(=O)n(-c2ccccc2)n1C
[1]
  composite z-score: 0.228
[2]
  composite z-score: 0.654
[3]
  composite z-score: -0.0387
[4]
  composite z-score: 0.425
[5]
  composite z-score: 0.255
[6]
  composite z-score: -0.0318
[7]
  z-score: 0.886
Lefty1
  composite z-score: -0.0835
[8]
  composite z-score: 0.195
[9]
  z-score: -0.805 (inactive)

## O=C(O)[C@H]1C[C@H]2C(=O)N[C@@H](Cc3ccccc3)C(=O)N2[C@H]1c1cccc(OCCO)c1
[1]
  composite z-score: 1.7
[2]
  composite z-score: -0.0006
[3]
  composite z-score: -0.167
[4]
  composite z-score: 0.472
[5]
  composite z-score: 1.43
[6]
  composite z-score: 1.44
[7]
  z-score: 0.706
Lefty1
  composite z-score: 1.33
[8]
  composite z-score: 0.568
[9]
  z-score: -0.832 (inactive)

## CCOC(=O)C[C@H]1[C@H](OC(=O)c2ccc(-c3ccccc3)cc2)[C@@H](NC(=O)Cc2ccc(OC)cc2)c2cc(OCCCO)ccc2N1C(=O)Cc1ccc(OC)cc1
[1]
  composite z-score: -0.871
[2]
  composite z-score: -0.0151
[3]
  composite z-score: 0.0348
[4]
  composite z-score: 0.15
[5]
  composite z-score: 0.0322
[6]
  composite z-score: -0.0269
[7]
  z-score: 1.94
Lefty1
  composite z-score: -0.289
[8]
  composite z-score: 0.175
[9]
  z-score: -0.754 (inactive)
